Among the data in PubChem BioAssay (NCI) are growth values, retold here.

Where “and” joins values, the source holds several entries; their conditions need not be identical. Identical values can stand only once. This is part of a sample that, as a whole, favours compounds with a hit. Of some 83,000 tested, about 20% had one in any assay.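 Treatment: one concentration, 48 hours, 96-well format. Scoring: percent growth, with anything below 10 considered active.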 A number with no mark means an inactive call. Calls of active or inactive are those of the source.

For this test, the system named is HL-60(TB) leukemia. Briefly: NCI-60 one-dose screen, 48 h (100 = growth as untreated, 0 = no growth, -100 = all killed). Conditions: 10 µM unless noted. The procedure:
Growth inhibition of the HL-60(TB) human tumor cell line is measured as a screen for anti-cancer activity. Cells are grown in 96 well plates and exposed to the test compound for 48 hours. Compounds are tested at a single concentration, which is 10^-5 M for most compounds. The reported endpoint is percent growth (GI% or GIPRCNT), where numbers from 0 - 100% represent growth inhibition, and numbers from -100% - 0 represent cell death. For example, a value of 40 represents 60% growth inhibition. A value of 0 means no net growth occurred over the course of the experiment. A value of -40 indicates 40% of cells at the beginning of the experiment died by the end of the experiment. A value of -100 means all cells are dead at the end of the experiment.
NCI-60 Human Tumor Cell Lines Screen was performed using the standard one-dose NCI protocol, which is described in more detail at https://dtp.cancer.gov/discovery_development/nci-60/default.htm.
Compounds with GIPRCNT values below 10 were considered active. Activity score was based on GIPRCNT using the following formula: […]
Score is 0 for GIPRCNT values of 100 or above, 50 for GIPRCNT values of 0, and 100 for GIPRCNT values of -100.
As for `CC(=O)Oc1ccc(/C=C/C(=O)N[C@@H](Cc2ccccc2)C(O)C(=O)NCc2ccccc2)cc1OC(C)=O` (stereo not given in full), the growth was 79.4%.

For `CCOP(=O)(OCC)O[C@H]1CCC(=O)[C@@H]2[C@H]1[C@H]1C[C@@H]3[C@@]4(C)CCCC(C)(C(=O)OC)[C@@H]4CC[C@@]23C=C1C(C)C` (stereo not given in full), the growth was 36.4%.

Turning to `COc1ccc2[nH]cc(-c3nc(N)nnc3-c3cn(C)c4ncc(Br)cc34)c2c1`, the growth is -44.9% (active).

`O=C(NO)c1ccc(CN2CCN(c3nc(-c4ccccc4)c4ccccc4n3)CC2)cc1`: the growth was 7.7% (active).

Regarding `O=C1Nc2ccccc2/C1=C\c1ccc(OCC(=O)c2ccc(Br)cc2)cc1`, the growth was 40.4%.

`O=C1Nc2cc(Cl)ccc2/C1=C/c1ccc(OCc2ccc(Br)cc2F)cc1`: the growth is 81.5%.

Consider `CC(=O)Nc1cccc(-n2c(COc3ccc(Br)cc3)nc3ccccc32)c1`, for which the growth was 113% and 103%.

Turning to `CSc1ccc(NC(=O)c2ccc3nnn(/C(C#N)=C/c4ccccn4)c3c2)cc1`, the growth was 2.93% (active).

Turning to `Cc1ccc(-n2c(-c3cc4ccccc4nc3Cl)noc2=O)cc1`, the growth is 85.1%.

As to `COc1ccccc1C(=O)NNC(=O)CSc1nc2c(c(=O)[nH]1)CCCC2`, the growth is 100%.

Regarding `CO[C@@H]1CSS[C@H]1Cn1nc(-c2ccc(Oc3ccccc3)cc2)c2c(N)ncnc21`, the growth is 25.8%.

Take `Cc1cccc(NCC(=O)N2CCN(c3ncnc4c3cnn4-c3ccccc3)CC2)c1`: the growth is 60.2%.

Turning to `Fc1ccc(F)c(CNc2nc(SCCN3CCOCC3)nc3c2cnn3CC(Cl)c2ccc(Br)cc2)c1` (stereo not given), the growth is -12.3% (active).

In the case of `CN(C)CCOc1ccc(C(=O)C2[C@H](c3ccc(Cl)cc3)[C@@H](c3ccccc3)NC23C(=O)Nc2ccc(Cl)cc23)cc1` (stereo not given in full), the growth is -75.6% (active).

For the compound `COc1c(F)ccc(C(=O)Nc2ccc3nc(NC(=O)C4CCCN(S(=O)(=O)c5cccc(Br)c5)C4)sc3c2)c1F` (stereo not given), the growth is 80.6%.

With `CN1CCN(c2ccc(C(=O)/C=C/c3ccc(C#N)cc3)cc2)CC1`, the growth is 65.1%.

As to `O=C(NN1C(=O)/C(=C/C=C/c2ccc([N+](=O)[O-])o2)SC1=S)c1ccc(O)cc1`, the growth was -41.8% (active).

With `C/C(=N\Nc1ccc(S(N)(=O)=O)cc1)c1cnn(-c2cc(=O)[nH]c3ccc(Br)cc23)c1C`, the growth is 84.7%.

For the compound `O=C(/C=C/c1ccc(Cl)cc1Cl)c1nc2ccccc2n1Cc1ccc(F)cc1`, the growth is 28%.

For `CCCCCCCCCCCCCCCCCC(=O)Nc1ccc(OC)cc1`, the growth is 90.3%.

Consider `O=C(c1ccc(Cl)cc1)C(c1c[nH]c2ccccc12)c1c[nH]c2ccccc12`, for which the growth was -26.2% (active).

As to `COc1cc(/C=C/C(=O)c2cnn(-c3cc(=O)[nH]c4ccc(C)cc34)c2C)cc(OC)c1OC`, the growth is -28.4% (active).

Consider `O=C(c1ccc(F)cc1)C(c1c[nH]c2ccccc12)c1c[nH]c2ccccc12`, for which the growth was 41.8%.

Turning to `O=C(c1ccc([N+](=O)[O-])c([N+](=O)[O-])c1O)n1[nH]c(=O)c2ccccc2c1=O`, the growth was 44.6%.

With `Cc1ccc(Cc2cnc(NC(=O)c3ccc(/C=C4\SC(=S)N(C)C4=O)cc3)s2)cc1`, the growth was 18%.

In the case of `N/C(=N\c1nc2ccccc2s1)NC(=O)Nc1ccc(Cl)cc1Cl`, the growth is -66% (active).

As for `O=Cc1cncc(-c2ccc3ncnc(N4CCc5cc(F)c(Cl)cc54)c3c2)c1`, the growth is 44.3%.

With `COc1ccc2[nH]cc(-c3cc4nc(-c5cn(C)c6ncc(Br)cc56)cc(N)n4n3)c2c1`, the growth was -61.2% (active).

Turning to `CSc1ccc(C(=O)Nc2ccc3nnn(/C(C#N)=C/c4ccccn4)c3c2)cc1`, the growth was 6.83% (active).

`COc1cc(/C=C/C(=O)c2ccc(F)cc2)ccc1Oc1nc(Nc2ccc(F)cc2)nc(N(C)C)n1`: the growth was 61.3%.

With `COc1cc2c(c(OC)c1OC)C(=O)CC(c1cccc(NC(=O)c3cc(NC(=O)[C@@H](N)CO)ccc3C)c1)O2` (stereo not given in full), the growth was 101%.

For `N#CC1=C(c2cccs2)Nc2c(c(-c3ccccc3)nn2-c2ccccc2)C12C(=O)Nc1ccc(Br)cc12` (stereo not given), the growth was -7.78% (active).

`COc1cc(NC(=O)C(C)C)ccc1C(=O)NC(=S)Nc1ccc(S(N)(=O)=O)cc1`: the growth is 92.5%.

With `O=C(NC(=S)N1CCN(c2ncnc3c2cnn3-c2ccccc2)CC1)c1ccc(Br)cc1`, the growth is 90.8%.

As to `Cc1ccc(NC(=O)[C@]23CCC(C)(C)CC2C2=CCC4[C@@]5(C)C[C@@H](O)[C@H](O)[C@@](C)(CO)C5CC[C@@]4(C)[C@]2(C)CC3)cc1` (stereo not given in full), the growth was -15.4% (active).

Turning to `CCCCSc1nc(Nc2ccc(S(N)(=O)=O)cc2)c(C#N)c(-c2ccc(Cl)cc2)n1`, the growth is 62.9%.

Turning to `Cc1cc(=O)oc2cc(OCCCCOc3ccc(/C=C/C(=O)Nc4ccc(F)c(Cl)c4)cc3)ccc12`, the growth was 97.6%.

Consider `N#C/C(=C/c1ccc(Cl)cc1)c1nnc(NC(=O)c2ccc(-n3c(=O)[nH]c4ccccc4c3=O)cc2)s1`, for which the growth was 98.2%.

For `O=C(/C=C/c1ccc(-c2ccccc2)cc1)c1nc2ccccc2n1Cc1ccc(Br)cc1`, the growth was 35.3%.

`O=[N+]([O-])c1ccc(-c2nc(-c3ccccc3)c(-c3ccccc3)n2-c2ccc(S(=O)(=O)Nc3ncccn3)cc2)cc1`: the growth is 38.2%.
